Shiga toxin inh: inhibitors of Shiga toxin in Vero cells. Vero cells, Shiga toxin protein synthesis inhibition reporter. inhibition, % at 38.7 µM. 290,000 compounds, 9.2% hits; in the data active = inhibition mostly above about 28%, no sharp cut-off; inactive = mostly below about 43%; note: 0% is about no effect
Pf growth 96h: P. falciparum growth inhibition at 96 hours; P. falciparum luciferase reporter growth, 96 h; Potency, µM (doses to about 28.7 µM), for inactives: top-dose activity change, negative = inhibition, most hits filed as inhibitors; 320,000 compounds, 6.9% hits; AID 504834; note: potency is the fitted concentration of half-maximal effect; % is set by controls: 0 for no effect and ±100 for the full control effect
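P. falciparum expressing integrated firefly luciferase grown in erythrocytes (2% hematocrit, 0.05% parasitemia final) with compounds for 96 hours at 37 C, 5% CO2. Growth inhibition read as loss of luminescence after adding luciferase detection reagent.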
CHX counter: counter-screen hit for Shiga toxin inhibitors, cycloheximide; 300,000 compounds, 12% hits; AID 2314; max response, %; cell reporter, cycloheximide protein synthesis inhibition counterscreen; in the data active = max response mostly above about 13%, no sharp cut-off; inactive = mostly below about 14%; note: read at 38.3 µM for the half of the compounds with a filed dose; 0% is about no effect
Pf growth 48h: P. falciparum growth inhibition at 48 hours (one generation); P. falciparum luciferase growth in erythrocytes, 48 h; Potency, µM (series often up to 28.7 µM), inactives show at the highest dose activity change, negative = inhibition, most hits filed as inhibitors; 310,000 compounds, 5.9% hits; note: potency is the fitted concentration of half-maximal effect; % is set by controls: 0 for no effect and ±100 for the full control effect
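First compound was added to culture medium, then infected red cells at 0.1% parasitemia and 2% hematocrit (final). After incubation at 37 C under 5% CO2, luciferase detection reagent was dispensed and light output recorded.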
* hit, by the source's call; i = inactive; ? = inconclusive; / = no result given. Shown are actives, neighbours in structure and some others; about 21% of the full set was active somewhere. Unless noted, calls come from the whole dose curve; as a rule, active = well fitted inhibition curve with a large enough effect; inconclusive = small, poorly fitted or top-dose-only effect, or another doubt; inactive = no such curve, though single readings can be large or run the other way.

SMILES	Shiga toxin inh	Pf growth 96h	CHX counter	Pf growth 48h
COc1ccc(CCn2nnnc2C(C(C)C)N2CCN(c3ncccn3)CC2)cc1OC (stereo not given)	-13	?	11	9.3µM*
Oc1c(Br)cc(Br)c2cccnc12	/	9.5µM*	/	?
Cc1ccc(Oc2nc(CN3CCOCC3)nc3sc4c(c23)CCC(C)C4)cc1 (stereo not given)	22	?	-1	?
c1cc(CN2CCCNCCNCCCNCC2)ccc1CN1CCCNCCNCCCNCC1	-8	/	-3	/
CC(=O)N1CCN(S(=O)(=O)c2cccc(C(=O)N(Cc3ccccc3)c3ccc(C)cc3)c2)CC1	/	?	/	5.9µM*
c1csc(-c2noc(CN3CCN4CCCC4C3)n2)c1 (stereo not given)	47*	?	21*	73%
CCN(CC)CCOc1ccccc1C(=O)CCc1ccccc1	/	?	/	-15%
O=C(NCCc1c[nH]c2ccccc12)C(=O)Nc1cc2c3c(c1)CC(=O)N3CCC2	/	2.9µM*	/	1µM*
COc1cc(S(=O)(=O)Nc2ccccc2)ccc1N=Cc1c(C)[nH]n(-c2ccc(C)cc2)c1=O	-11	24%	-2	-19%
OCCN1CCN(CCOc2ccccc2-c2ccccc2)CC1	-6	-35%	-1	-13%
CCc1nn2cc(C(=O)c3cc(C)ccc3O)cnc2c1-c1ccc(F)cc1	-15	4%	-1	2.6µM*
CCCCC(=O)NC1(C(F)(F)F)C(=O)Nc2c1c(=O)n(C)c(=O)n2C (stereo not given)	20	/	-2	1%
FC(F)Oc1ccccc1/C=N/n1cnc2ccccc21	116*	76%	50*	65%
COc1ccc(NC(=O)COc2ccc(N(C)S(=O)(=O)c3ccc(Cl)cc3)cc2)cc1	/	?	/	12µM*
C/C(CCc1ccc2c(c1)OCO2)=N\NC(=O)c1ccccc1Cl	13	0%	24*	16%
CN(CC1CCCO1)S(=O)(=O)c1ccc(C(=O)Nc2nc(-c3ccccn3)cs2)cc1 (stereo not given)	-12	3.3µM*	-4	12µM*
CC(C)(C)c1ccccc1NC(=S)NC1CCCCC1	15	9.3µM*	-3	?
Cc1ccc(N=CC2=C(O)CC(c3ccc(Cl)cc3)CC2=O)cc1 (stereo not given)	-5	-15%	-4	9%
CCn1c(SCC(=O)NCc2ccco2)nc2ccccc2c1=O	-5	7%	-2	-7%
CCOC(=O)C(CCCCCCC(NC(C)=O)(C(=O)OCC)C(=O)OCC)(NC(C)=O)C(=O)OCC	-6	-25%	6	2%
Fc1ccc(C2=CC(c3cccs3)n3nnnc3N2)cc1 (stereo not given)	59*	20%	27*	25%
Fc1cc(F)nc(NCc2ccccc2)n1	-4	45%	-4	19%
COc1ccc(-c2cc(C(=O)N3CCCCC3)c3ccccc3n2)cc1	/	-84%	/	5%
O=S(=O)(c1ccc(F)cc1)c1nc(-c2ccco2)oc1Nc1ccccc1	114*	?	50*	18%
Clc1ccc(Cc2noc(-c3cccs3)n2)cc1	93*	/	53*	151%
SMILES	Shiga toxin inh	Pf growth 96h	CHX counter	Pf growth 48h
CC(C)c1ccc(NC(=O)COc2ccc(C3SCCS3)cc2)cc1	18	-8%	-4	-4%
CC1CCCC(NC(=O)CCNC(=O)c2ccccc2Cl)C1C (stereo not given)	/	-1%	/	0%
COc1cccc(N2CCN(C(=O)C3CCN(S(=O)(=O)c4ccc5c(c4)oc(=O)n5C)CC3)CC2)c1	-12	24%	6	?
CC1CCC(C(C)C)C(P(=O)(c2ccccc2)c2ccccc2)C1 (stereo not given)	37	/	1	/
O=C(NC(=S)Nc1cc(-c2nc3ccccc3[nH]2)ccc1Cl)c1ccc2c(c1)OCO2	78*	?	70*	4.7µM*
Cc1cccc2cc(C#N)c(NCCNS(=O)(=O)c3ccc4c(c3)OCCO4)nc12	-7	5.2µM*	-5	-15%
CC1(C)Cc2c(cnn2-c2cccc(F)c2)C(NC(=O)CN2CCCC2=O)C1 (stereo not given)	11*	?	11*	-13%
O=C(CSc1nnc(Cc2ccccc2)o1)NCc1ccc2c(c1)OCO2	-9	-1%	5	-8%
CC(C)OC(=O)Cn1c(=O)oc2ccccc21	-1	2.3µM*	-2	/
N#Cc1c(C#N)c(O)c2ccccc2c1O	-6	?	10	-15%
OC(CON=C1c2ccccc2-c2ccccc21)CN1CCNCC1 (stereo not given)	-8	?	8	?
COc1cccc(CN(C(=O)c2ccccc2Cl)C2CCS(=O)(=O)C2)c1 (stereo not given)	13	26%	-4	-4%
COc1ccc(CCn2nnnc2C(CC(C)C)N2CCC(C(N)=O)CC2)cc1OC (stereo not given)	-1	12µM*	-1	12%
CC1(C)C(O)=C(c2nc3ccccc3[nH]2)C(=N)N1c1ccccc1	-13	8.3µM*	-2	?
CC(=O)c1cccc(N/C=C\C(=O)c2ccc(C)cc2)c1	65*	-43%	42*	296%
CC(=O)N1CC(C)Sc2ccc(S(=O)(=O)NCCc3ccccc3)cc21 (stereo not given)	56*	?	32*	38%
O=C1NC(c2ccc3c(c2)OCO3)Oc2ccccc21 (stereo not given)	-15	5.2µM*	-1	52%
COCCN(Cc1ccccc1)C(=O)c1cccc(S(=O)(=O)N2CCN(c3ccccc3)CC2)c1	/	?	/	5%
COc1cccc(COc2nc3c(c(=O)n(C)c(=O)n3C)n2C)c1	-7	4.1µM*	-3	23%
COc1cccc(CN(C(=O)COc2ccc(C)cc2)C2CCS(=O)(=O)C2)c1 (stereo not given)	-4	22%	-10	-4%
Cc1ccc(C(=O)OCC(=O)c2cc(C)n(CC3CCCO3)c2C)cc1 (stereo not given)	107*	103%	40*	103%
COc1ccccc1CNc1ccc2c(c1)CCC2	/	?	32*	?
CNCCCCOc1ccccc1Cc1ccccc1	14	17µM*	-8	13µM*
CCN1CCN(C(=O)Cn2nc(C)c3sc4ccccc4c3c2=O)CC1	-4	0%	1	9%
Cc1ccc(S(=O)(=O)N2CCOCC2)cc1NC(=O)c1cc(-c2ccccn2)nc2ccccc12	-2	?	-3	9.3µM*
SMILES	Shiga toxin inh	Pf growth 96h	CHX counter	Pf growth 48h
C/C(=N\O)c1sc(-c2ccccc2)nc1C	98*	i	46*	478%
Cc1ccc2ccc[n+](Cc3ccccc3)c2c1	/	0.52µM*	/	0.41µM*
Cc1ccc2c(=O)c3cccc(CC(=O)O)c3oc2c1C	20	/	-5	/
CN(C(=O)c1ccc2c(=O)n3c(nc2c1)CCCCC3)c1cccc(Cl)c1	23	?	18*	-19%
CC1CCc2c(sc3nc(CN4CCOCC4)nc(NS(=O)(=O)c4cccc([N+](=O)[O-])c4)c23)C1 (stereo not given)	-4	13µM*	-2	/
CC1(C)Cc2c(C#N)c(SCCOc3ccccc3)nc(N3CCOCC3)c2CO1	-2	8.3µM*	-2	12µM*
COc1cccc2c1OCC(CN1CCN(CCC(C)C)C(CCO)C1)=C2 (stereo not given)	1	?	-3	-15%
CCC(C(=O)N1CCC(N2CCCCC2)CC1)n1nc(C)c2sc3ccccc3c2c1=O (stereo not given)	-4	29%	-8	?
Cc1cc(N)n(-c2ccccc2)n1	21	199%	13	12%
CNc1nnc(SCC(=O)N2c3ccccc3NC(=O)CC2C)s1 (stereo not given)	/	?	/	37%
